Consider 15 compounds from ChEMBL document CHEMBL1961873, “Compounds: GSK PKIS; Assays: Nanosyn kinase panel” (2012).

The inhibition is the change of the read-out against control, counted positive when it falls.

Several values for one entry are separate records, joined by “and”; a condition that tells them apart may be missing. Identical values can stand only once.
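Further: reported figure is the mean of RET inhibition measurements.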

The target in the experiment is Proto-oncogene tyrosine-protein kinase receptor Ret (Homo sapiens) (UniProt P07949). The note with it: at 0.1 µM.
Chain of Proto-oncogene tyrosine-protein kinase receptor Ret (Homo sapiens) (P07949 whole entry): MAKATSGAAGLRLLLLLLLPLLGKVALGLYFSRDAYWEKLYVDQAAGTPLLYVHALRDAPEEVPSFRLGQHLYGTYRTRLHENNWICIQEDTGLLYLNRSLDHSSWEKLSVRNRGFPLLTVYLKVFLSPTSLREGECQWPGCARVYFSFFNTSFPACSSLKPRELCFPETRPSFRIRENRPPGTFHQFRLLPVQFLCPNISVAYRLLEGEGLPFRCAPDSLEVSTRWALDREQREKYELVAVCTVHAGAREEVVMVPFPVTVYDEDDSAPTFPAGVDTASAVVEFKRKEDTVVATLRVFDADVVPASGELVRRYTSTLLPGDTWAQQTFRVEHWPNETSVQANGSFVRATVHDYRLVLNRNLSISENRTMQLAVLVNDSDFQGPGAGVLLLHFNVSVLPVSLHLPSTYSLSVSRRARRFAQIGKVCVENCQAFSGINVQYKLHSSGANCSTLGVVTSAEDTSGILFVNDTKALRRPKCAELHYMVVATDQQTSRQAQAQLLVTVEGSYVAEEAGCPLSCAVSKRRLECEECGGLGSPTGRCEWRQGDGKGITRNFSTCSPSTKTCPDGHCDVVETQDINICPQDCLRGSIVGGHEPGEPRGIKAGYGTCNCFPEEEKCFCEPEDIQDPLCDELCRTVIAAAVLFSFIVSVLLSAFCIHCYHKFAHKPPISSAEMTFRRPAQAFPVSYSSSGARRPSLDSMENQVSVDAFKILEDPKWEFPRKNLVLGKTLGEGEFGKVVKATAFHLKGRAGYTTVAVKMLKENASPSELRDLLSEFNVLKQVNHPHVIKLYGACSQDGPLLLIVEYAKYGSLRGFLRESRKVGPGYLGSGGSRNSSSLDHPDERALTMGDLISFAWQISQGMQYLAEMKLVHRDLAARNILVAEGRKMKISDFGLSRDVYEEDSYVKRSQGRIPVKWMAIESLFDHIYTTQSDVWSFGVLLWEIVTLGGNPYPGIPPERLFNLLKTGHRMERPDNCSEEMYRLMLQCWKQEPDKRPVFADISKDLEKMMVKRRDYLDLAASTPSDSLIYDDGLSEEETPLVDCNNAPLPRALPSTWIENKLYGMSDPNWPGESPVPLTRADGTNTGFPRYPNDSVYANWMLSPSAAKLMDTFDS
For `Cc1cc(O)cc(C)c1/C=C/c1cncc(C(=O)OC(C)(C)C)c1`, the inhibition is 5.39%.
Under `CS(=O)(=O)Nc1ccc(-c2ccc3c(NC(=O)C4CC4)n[nH]c3c2)cc1` stands 3.92%; under `COc1cc2c(cc1Nc1nc(Nc3cccc(F)c3C(N)=O)c3cc[nH]c3n1)N(C(=O)CN1CCN(C(C)C)CC1)CC2`, 1.04%.
With `COC(=O)Nc1nc2cc(Oc3ccc(NC(=O)Nc4ccccc4)cc3)ccc2[nH]1` the figure was 11.1%; with `COc1ccccc1-c1cc(/C=C2\C(=O)Nc3ncc(Br)cc32)cc(Br)c1O`, 2.23%.
Under `O=C(Nc1n[nH]c2nnc(-c3cccnc3)cc12)C1CC1` stands -1.02%; under `CCOc1ccc2c(-c3ccnc(Nc4cc(OC)cc(C(F)(F)F)c4)n3)cnn2n1`, 2.73%; under `O=C(O[C@H]1CN[C@H](C#Cc2cc3ncnc(Nc4ccc(OCc5cccc(F)c5)c(Cl)c4)c3s2)C1)N1CCOCC1`, 2%.
For the compound `CC1=C(C(=O)Nc2ccc3[nH]ncc3c2)C(c2ccc(F)cc2)N=C(c2ccc(C(F)(F)F)nc2)N1` (stereo not given), the inhibition turned out to be 7.82%.
With `Nc1nccc(-c2c(-c3ccc(F)cc3)ncn2C2CCNCC2)n1` the figure was -0.37% and 2.86%; with `COc1c(C(N)=O)cc(-c2ccc(Cl)cc2)cc1-c1ccc(S(N)(=O)=O)cc1`, 2.82%.
As to `CCS(=O)(=O)c1ccc(OC)c(Nc2ncc(-c3cccc(F)c3)o2)c1`, the inhibition was determined as 13.5%.
With `Cc1c2ccc(N(C)c3ccnc(Nc4cccc(S(N)(=O)=O)c4)n3)cc2nn1C`, the inhibition came to 44.6%.
Under `CN(C)CCNC(=O)Nc1ccc(N(C)c2ccnc(Nc3ccc(CS(C)(=O)=O)cc3)n2)cc1` stands 7.81%.
With `COc1ccc2ncn(-c3cc(O[C@H](C)c4ccccc4C(F)(F)F)c(C(N)=O)s3)c2c1` the figure was 1.52%.
